Data: PubChem BioAssay AID602350 (Broad Institute, 2012)
Results with a measured potency or affinity are listed apart. Active and inactive are the calls of the source.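 The calls were made as follows: active = absorbance falls by 30% or more versus neutral controls, with a potency fitted within twice the top valid dose; inconclusive = no clear call, values can overlap the other calls; inactive = change opposite to expected direction, plus the rest.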

Target: Protein disulfide-isomerase (Homo sapiens) (UniProt P07237)
Assay: inhibition of PDI-driven insulin aggregation – biochemical, turbidity, absorbance, cherry-picked samples, dose response (AID 602350)

Protein disulfide-isomerase (Homo sapiens), sequence (P07237 whole entry, looked up): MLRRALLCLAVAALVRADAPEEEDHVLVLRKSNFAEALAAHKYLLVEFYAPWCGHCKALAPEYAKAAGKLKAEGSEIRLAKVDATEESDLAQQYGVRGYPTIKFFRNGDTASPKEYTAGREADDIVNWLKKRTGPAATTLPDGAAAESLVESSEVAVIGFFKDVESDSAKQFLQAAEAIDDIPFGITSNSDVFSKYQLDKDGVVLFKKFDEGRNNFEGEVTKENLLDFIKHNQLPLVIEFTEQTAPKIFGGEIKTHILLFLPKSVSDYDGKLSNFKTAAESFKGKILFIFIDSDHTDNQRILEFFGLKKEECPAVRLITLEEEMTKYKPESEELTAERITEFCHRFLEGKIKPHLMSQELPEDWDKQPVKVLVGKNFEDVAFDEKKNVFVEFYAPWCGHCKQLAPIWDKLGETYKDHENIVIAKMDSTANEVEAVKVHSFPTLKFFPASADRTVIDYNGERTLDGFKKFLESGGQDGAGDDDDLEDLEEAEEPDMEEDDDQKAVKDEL

| SMILES | outcome |
| --- | --- |
| COc1ccc(Oc2ccc(/C=C/C(=O)c3ccc(O)cc3)cc2[N+](=O)[O-])cc1 | inactive |
| O=S(=O)(Nc1ccc(C(O)(C(F)(F)F)C(F)(F)F)cc1)c1ccc(Cl)c2nonc12 | inactive |
| CC1(C(=O)NS(=O)(=O)c2ccccc2Cl)CCN1C(=O)c1ccccc1CCc1ccccc1 (stereo unspecified) | inactive |
| COc1ccc(S(=O)(=O)NC(C)C(=O)Nc2ccccc2F)cc1 (stereo unspecified) | inactive |
| CN(C)C(=O)CSc1n[nH]c(-c2ccco2)n1 | inactive |
| CCc1ccc2[nH]c(=O)c(CN(Cc3ccccc3OC)Cc3nnnn3Cc3ccco3)cc2c1 | inactive |
| CCN1CCN(Cc2ccc(NC(=O)c3cc(NC(=O)c4cc(-c5ccc(OC)cc5)n[nH]4)cc(OC)c3)cc2C(F)(F)F)CC1 | inactive |
| CCS(=O)(=O)c1ccc2oc(SCC(=O)NC(C)C3CC4CCC3C4)nc2c1 (stereo unspecified) | inactive |
| Cc1cc(C)c(C)c(S(=O)(=O)N2CCC(C(=O)N(C)Cc3nc4ccccc4c(=O)[nH]3)CC2)c1C | inactive |
| Cc1cc(NC(=O)COC(=O)C2CC(=O)N(c3ccccc3)C2)no1 (stereo unspecified) | inactive |
| CCOC(=O)c1cc(S(=O)(=O)N2CCN(C(=O)OCC)CC2)cn1C | inactive |
| CCOC(=O)c1oc2cccc(O)c2c1CN(Cc1ccccc1)C(C)=O | inactive |
| O=C(Nc1ccccc1)c1cc(C2CCCCN2C(=O)c2ccccc2)on1 (stereo unspecified) | inactive |
| CCOc1ccc(/C=N/OC(C)C(=O)NCc2ccc3c(c2)OCO3)cc1 (stereo unspecified) | inactive |
| C[C@@H]1CN([C@@H](C)CO)C(=O)c2cc(NC(=O)Cc3cn(C)c4ccccc34)ccc2O[C@@H]1CN(C)S(=O)(=O)c1ccc(F)cc1 | inactive |
| O=C(NN1CC(C(=O)OCc2ccccc2F)CC1=O)c1ccccc1 (stereo unspecified) | inactive |
| COc1cc2c(cc1OC)C(C)N(CC(=O)Nc1ccc(S(=O)(=O)N3CCCC3)cc1)CC2 (stereo unspecified) | inactive |
| OCCC1CN(Cc2cccn2-c2ccccn2)CCN1C1CCCCC1 (stereo unspecified) | inactive |
| O=C1CN(c2nc3ccccc3n3cnnc23)CC(=O)N1CCc1ccccc1 | inactive |
| CCOc1ncccc1C(=O)OCC(=O)Nc1ccc(C(C)C)cc1 | inactive |
| Cc1nnc(N/N=C/c2ccc(-c3ccccc3F)o2)n1N | inactive |

| SMILES | outcome |
| --- | --- |
| C[C@@H](C(=O)NCc1ccccc1)N1C(=O)C2CC=CCC2C1=O (stereo partly specified) | inactive |
| CCOC(=O)c1c(CN2CCOCC2)n(-c2ccccc2)c2ccc(O)cc12 | inactive |
| CCN(CC)C(=O)CSc1nnc([C@H](Cc2c[nH]c3ccccc23)NC(=O)OC(C)(C)C)o1 | inactive |
| COc1cc(C(=O)N2CCN(C/C=C/c3ccccc3)CC2)cc(OC)c1OC | inactive |
| CN1C(=O)NC(c2ccccc2)C2=C1CN(c1cccc(C(F)(F)F)c1)C2=O (stereo unspecified) | inactive |
| Cc1noc(C)c1-c1ccc(C(=O)NCc2ccc(Cl)cc2)c2occc12 | inactive |
| CN(C)CCCN(C(=O)c1ccc(S(=O)(=O)N2CCCc3ccccc32)cc1)c1nc2ccc(F)cc2s1 | inactive |
| CC(=O)c1ccc(NC(=O)c2cc(Cl)nc3ccccc23)cc1 | inactive |
| CCOC(=O)C1(Cc2ccc(O)cc2)NC(c2ccccc2F)C2C(=O)N(C)C(=O)C21 (stereo unspecified) | inactive |
| Cc1ccc(C)c(NS(=O)(=O)c2c(C)nn(C)c2C)c1 | inactive |
| Cc1ccc2nsnc2c1NC(=O)c1cccnc1Cl | inactive |
| NC(=O)c1ccc(NC(=O)COC(=O)c2ccc(Br)c(S(=O)(=O)N3CCOCC3)c2)cc1 | inactive |
| Cc1ccc(NC(=O)CSC(C)C(=O)OCc2cc(=O)oc3cc(O)ccc23)cc1 (stereo unspecified) | inactive |
| CCOC(=O)c1ccc2c(c1)nc(SCC(=O)N1CCCCC1)n2CC | inactive |
| Cc1ccc(S(=O)(=O)N(C)c2ccc(OC(=O)COc3ccccc3)cc2)cc1 | inactive |
| Cc1ccc(SCC(=O)c2sc(-c3ccccc3)nc2C)cc1 | inactive |
| Cc1noc(C)c1S(=O)(=O)Nc1ccc2c(c1)CC(=O)N([C@H](C)CO)C[C@H](C)[C@H](CN(C)S(C)(=O)=O)O2 | inactive |
| CC(=O)C1=C(O)C(=O)N(CCc2c[nH]c3ccccc23)C1c1cccc(O)c1 (stereo unspecified) | inactive |
| CCOC(=O)c1c(CN2CCN(C)CC2)n(C)c2cc(Br)c(OC)cc12 | inactive |
| COc1ccccc1NS(=O)(=O)c1cccc(C(=O)NCC2(N3CCCCC3)CCCCC2)c1 | inactive |
